How the values were obtained:
Assay in all cases: thermal shift delta Tm vs DMSO control; higher = stronger stabilization (binding)
Conditions in all cases: 12.5 µM; protein concentration 2 µM
LOC_OS01G01410-cb001 = tested on: LOC_OS01G01410-cb001
Method in brief: (§1)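 Rice kinase domain constructs, made in E. coli and purified, were placed in 96-well plates at 2 μM in 19.5 μl of 100 mM potassium phosphate pH 7.5, 150 mM NaCl, 10% glycerol and 5 × SYPRO Orange, with compound in DMSO. A temperature ramp from 25°C to 95°C at 0.05°C/s was used for differential scanning fluorimetry. The melting temperature shift is a triplicate mean compared with DMSO-only protein, derived from Boltzmann fits.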

LOC_OS01G02750-cb003 = tested on: LOC_OS01G02750-cb003
Method in brief: as §1

LOC_OS01G10900-cb004 = tested on: LOC_OS01G10900-cb004
Method in brief: as §1

LOC_OS01G13800-cb001 = tested on: LOC_OS01G13800-cb001
Method in brief: as §1

LOC_OS01G14860-cb001 = tested on: LOC_OS01G14860-cb001
Method in brief: as §1

LOC_OS01G21960-cb002 = tested on: LOC_OS01G21960-cb002
Method in brief: as §1

LOC_OS01G39600-cb002 = tested on: LOC_OS01G39600-cb002
Method in brief: as §1

LOC_OS01G48390-cb002 = tested on: LOC_OS01G48390-cb002
Method in brief: as §1

LOC_OS01G51400-cb002 = tested on: LOC_OS01G51400-cb002
Method in brief: as §1

LOC_OS01G52050-cb004 = tested on: T1, LOC_OS01G52050-cb004
T1 sequence (whole entry): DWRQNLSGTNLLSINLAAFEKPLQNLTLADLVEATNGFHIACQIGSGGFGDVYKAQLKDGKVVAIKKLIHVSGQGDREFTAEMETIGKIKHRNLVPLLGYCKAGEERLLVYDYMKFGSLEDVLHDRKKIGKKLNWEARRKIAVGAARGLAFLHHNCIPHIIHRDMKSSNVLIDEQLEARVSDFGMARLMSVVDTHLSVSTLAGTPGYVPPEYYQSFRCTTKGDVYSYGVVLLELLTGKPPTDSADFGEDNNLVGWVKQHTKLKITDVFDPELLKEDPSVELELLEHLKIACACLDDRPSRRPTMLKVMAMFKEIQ
Method in brief: as §1
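Also: purified Escherichia coli-expressed rice kinase domain construct.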

Compound	thermal shift delta Tm (LOC_OS01G01410-cb001) [°C]	thermal shift delta Tm (LOC_OS01G02750-cb003) [°C]	thermal shift delta Tm (LOC_OS01G10900-cb004) [°C]	thermal shift delta Tm (LOC_OS01G13800-cb001) [°C]	thermal shift delta Tm (LOC_OS01G14860-cb001) [°C]	thermal shift delta Tm (LOC_OS01G21960-cb002) [°C]	thermal shift delta Tm (LOC_OS01G39600-cb002) [°C]	thermal shift delta Tm (LOC_OS01G48390-cb002) [°C]	thermal shift delta Tm (LOC_OS01G51400-cb002) [°C]	thermal shift delta Tm (LOC_OS01G52050-cb004) [°C]
CC(=O)c1c(C)c2cnc(Nc3ccc(N4CCNCC4)cn3)nc2n(C2CCCC2)c1=O	0.65	0.74	0.47	-0.38	2.26	0.28	0.65	0.1	0	0.98
C#Cc1cccc(Nc2ncnc3cc(OCCOC)c(OCCOC)cc23)c1 [Erlotinib]	0.56	0.35	0.59	0.04	0.32	0.72	2.19	0.85	-0.14	0.19
COc1cc2ncnc(Nc3ccc(Cl)cc3F)c2cc1OC	0.69	0.81	0.27	0.26	0.32	0.85	1.07	0.9	0.46	0.58
O=C(NC(NC(=S)Nc1ccc(F)c([N+](=O)[O-])c1)C(Cl)(Cl)Cl)C(c1ccccc1)c1ccccc1 (stereo not given)	3.6	9.2	2.57	2.31	3.26	3.31	28.9	3.82	1.04	3.03
C=CC(=O)Nc1cc(Nc2nccc(-c3c[nH]c4ccccc34)n2)c(OC)cc1N(C)CCN(C)C	0.92	0.98	0.33	0.08	0.37	0.6	0.12	0.83	0.34	0.96
COc1ccc(S(=O)(=O)N(C(C)=O)c2ccccc2/C=C/c2cc[n+]([O-])cc2)cc1	-0.1	0.48	0.77	0.64	0.58	0.67	-0.39	0.12	-0.08	0.02
CCn1c2ccccc2c2cc(Nc3ccnc(NCCCN4CCOCC4)n3)ccc21	-0.05	-0.06	0.59	-0.29	0.53	0.58	-0.04	0.62	0.13	0.07
C[S+]([O-])c1ccc(-c2nc(-c3ccc(F)cc3)c(-c3ccncc3)[nH]2)cc1 (stereo not given)	1.61	-0.29	0.57	0.79	2.49	1.22	0.18	0.4	-0.08	0.5
O=C(NC[C@H](O)CO)c1ccncc1Nc1ccc(I)cc1F	0.13	0.07	1.79	0.34	0.16	0.66	-0.15	0.13	-0.03	0.02
CC(C)n1nc(-c2ccc3oc(N)nc3c2)c2c(N)ncnc21	0.59	1.42	0.77	-0.13	0.42	0.3	-0.69	1.9	0.43	0.95
COc1cc2nccc(Oc3ccc(NC(=O)NC4CC4)c(Cl)c3)c2cc1C(N)=O [Lenvatinib (E7080)]	1.14	1.17	0.52	0.29	0.28	0.62	-0.02	0.47	0.04	0.33
CN1CCN(c2cccc(Nc3nc4c(-c5ccc(S(C)(=O)=O)cc5)cccn4n3)c2)CC1	2.06	0.63	1.02	-0.37	0.51	1.39	2.12	1.12	0.39	2.68
COc1cc2ncnc(Nc3cccc(Cl)c3F)c2cc1OC(=O)N1CCN(C)C[C@H]1C	0.74	0.31	0.52	-0.2	0.07	0.37	-0.74	0.45	0.35	-0.17
CN(C)Cc1cccc(N/C(=C2\C(=O)Nc3cc(C(N)=O)ccc32)c2ccccc2)c1	-0.11	0.69	1.98	-0.09	0.65	0.45	0.07	0.48	0.08	0.86
CCCS(=O)(=O)Nc1ccc(F)c(C(=O)c2c[nH]c3ncc(Cl)cc23)c1F	2.48	2.88	1.45	-0.05	0.85	0.52	2.73	3.29	0.32	1.3
COc1cc(OC)c(C=C2C(=O)Nc3ccccc32)c(OC)c1	0.16	0.24	1.24	0.46	0.32	0.88	0.01	0.22	0.14	-0.14
Cc1c[nH]c2nc(Nc3ccc(N4CCN(C)CC4)c(F)c3)nc(-c3cccc(CC#N)c3)c12	6.3	6.99	3.64	0.12	5.41	4.45	9.35	5.5	1.14	13.5
C=CC(=O)Nc1cccc(C)c1Nc1ncc2cc(-c3c(Cl)c(OC)cc(OC)c3Cl)ccc2n1	0.73	1.61	1.22	0.52	0.39	0.77	0.15	0.36	0.29	0.2
OC(c1cc(-c2ccc(Cl)cc2)nc2ccccc12)C1CCCCN1 (stereo not given) [Vacquinol-1]	0.1	1.71	0.31	1.34	0.11	1.18	-0.2	0.86	0.34	0.54
CNC(=O)c1cccc(-c2ccc3c(N4CCOC[C@@H]4C)nc(N4CCOC[C@@H]4C)nc3n2)c1 [Vistusertib (AZD2014)]	0.53	0.19	0.09	0.05	-0.13	0.23	-0.58	0.24	0.26	-0.25

— the supplement of paper PMC9694430
